# Records with an inconclusive call do not appear. Where a call stands in place of a potency, no number is given. Active and inactive are the calls of the source. The call rests on the fitted dose curve; in most records, active means well fitted cell-killing curve with a large enough effect in the repeat runs; inconclusive means weak or mixed curves, or effect the other way; inactive means no such curve, though single readings can be large or run the other way.
# Assay: qHTS assay to identify small molecule antagonists of the glucocorticoid receptor (GR) signaling pathway - cell viability counter screen (AID 720693); further: nearly all actives have a fitted effect of over 55% in size
# Conditions: GR-bla HeLa viability, CellTiter-Glo luminescence, 18 h, with 5 nM dexamethasone present; series mostly up to 58.5 µM
# Text: National Center for Advancing Translational Sciences [NCATS]
# NIH Chemical Genomics Center [NCGC]
# U.S. Environmental Protection Agency [EPA]
# National Institutes of Environmental Health Sciences [NIEHS]
# National Toxicology Program [NTP]
# U.S. Food and Drug Administration [FDA]
# The Glucocorticoid receptor (GR) is one of the members of the nuclear receptor family of ligand-dependent transcription factors. GR plays a critical role in carbohydrate, protein and lipid metabolisms and programmed cell death. CellSensor GR-bla HeLa cell line (Invitrogen) contains a beta-lactamase reporter gene under the control of the glucocorticoid response element stably integrated into HeLa cells, a cervical cancer cell line that expresses glucocorticoid receptor. The activation of the reporter gene under culture conditions can be detected by fluorescence intensity. This cell line has been used to screen the Tox21 10K compound library and to identify the compounds that inhibit the GR signaling. The cytotoxicity of the Tox21 compound library against the GR-bla HeLa cell line was tested in parallel by measuring the cell viability using CellTiter-Glo assay in the same wells.
# Tox21 Assay Protocol Summary:
# The GR-bla HeLa cells were dispensed at 1500 cells/5 ul/well in 1536-well black wall/clear bottom plates using a Multidrop Combi (ThermoFisher Scientific, Waltham, MA) dispenser. After the assay plates were incubated at a 37 C/5% CO2 incubator for 4 hours, 23 nL of compounds dissolved in DMSO, positive controls or DMSO only was transferred to the assay plate by a pintool station (Kalypsys, San Diego, CA), followed by addition of 1 uL of dexamethasone (5 nM, final concentration in the well). The plates were incubated at 37 C for 18 hours. After 1 uL of LiveBLAzerTM B/G FRET substrate was added using a Flying Reagent Dispenser (Aurora Discovery, San Diego, CA), the plates were incubated at room temperature (RT) for 2 hours, and fluorescence intensity was measured by an Envision plate reader (PerkinElmer, Shelton, CT). After measurement of bla assay, 3 ul CellTiter-Glo (Promega, Madison, WI) was added to measure the cytotoxicity and the plates were then incubated at RT for 30 min. The luminescence was measured using a ViewLux (Perkin Elmer) plate reader.
row,Structure (SMILES),Potency
1,O=C1NC(=O)c2ccccc21,inactive
2,Nc1ccn([C@H]2CC[C@@H](CO)O2)c(=O)n1,inactive
3,O=C(O)C(=O)O,inactive
4,NC(=O)NC1NC(=O)NC1=O (stereo not given),inactive
5,NS(=O)(=O)c1cc(C(=O)O)c(NCc2ccco2)cc1Cl,inactive
6,O=C(O)CCC(=O)O,inactive
7,CCCC(O)C(CC)CO (stereo not given),inactive
8,CCCCCCCCCCCCCCCC(=O)O,inactive
9,O=S(=O)(O)c1ccc2cc(O)ccc2c1,inactive
10,CNC[C@H](O)c1cccc(O)c1,inactive
11,OCCc1ccccc1,inactive
12,CCCCC(CC)COC(=O)/C=C/c1ccc(OC)cc1 (stereo not given),inactive
13,O=C(O)CCCCCCCC(=O)O,inactive
14,O=C(c1ccccc1)C(O)c1ccccc1 (stereo not given),inactive
15,Oc1ccc(/C=C/c2cc(O)cc(O)c2)cc1,inactive
16,NC(N)=NC(=O)c1nc(Cl)c(N)nc1N,inactive
17,CC(=O)OCC(COC(C)=O)OC(C)=O,inactive
18,CC(=O)Nc1nnc(S(N)(=O)=O)s1,inactive
19,CC(C)(Oc1ccc(C2CC2(Cl)Cl)cc1)C(=O)O (stereo not given),inactive
20,COc1ccc2[nH]cc(CCNC(C)=O)c2c1,inactive

row,Structure (SMILES),Potency
1,Nc1ccc(S(=O)(=O)Nc2nccs2)cc1,inactive
2,CCCN(CCC)S(=O)(=O)c1ccc(C(=O)O)cc1,inactive
3,Cc1cc(=O)[nH]c(=S)[nH]1,inactive
4,CCCCC1C(=O)N(c2ccccc2)N(c2ccccc2)C1=O,inactive
5,Cc1cn([C@H]2C[C@H](N=[N+]=[N-])[C@@H](CO)O2)c(=O)[nH]c1=O,inactive
6,Cn1cc[nH]c1=S,inactive
7,O=S(=O)(O)NC1CCCCC1,inactive
8,CC(O)C(=O)O (stereo not given),inactive
9,O=C(O)CCCCC(=O)O,inactive
10,NC(=O)c1ccccc1O,inactive
11,Cc1ccc(S(=O)(=O)NC(=O)NN2CCCCCC2)cc1,inactive
12,C1N2CN3CN1CN(C2)C3,inactive
13,Cc1ccc(C)c(OCCCC(C)(C)C(=O)O)c1,inactive
14,C[C@]12C=CC(=O)C=C1CC[C@@H]1[C@@H]2[C@@H](O)C[C@@]2(C)[C@H]1CC[C@]2(O)C(=O)CO,inactive
15,O=C(O)CS,inactive
16,NC(N)=O,inactive
17,O=C(c1ccccc1)c1ccccc1,inactive
18,CC1(C)[C@@H]2CC[C@@]1(C)C(=O)C2,inactive
19,CC(O)CN(CCN(CC(C)O)CC(C)O)CC(C)O (stereo not given),inactive
20,O=C(O)c1cc(N=Nc2ccc(S(=O)(=O)Nc3ccccn3)cc2)ccc1O,inactive

# Source: PubChem BioAssay (Tox21)
